# Reference: ChEMBL document CHEMBL3988442, “University of Dundee, Small-Polar-MMV Screening Library” (2021)
# The whole screen tested about 69,000 compounds, of which about 1,000 (1.4%) showed an effect of 50% or more. The sample as a whole holds a higher share of strong results than the screen did.
# Test system: Leishmania donovani
# Assay: Leishmania intramacrophage assay
# Format: functional, organism-based
# Parameters: scale not given: in the data most compounds retested in dose-response had high values
smiles,measurement,setting,value
NC(c1ccc(F)cc1)c1cccs1 (centres undefined),Percent Effect,"30.3 µM, […]",6.777%
CN(C)CCO[C@@H]1CC[C@H]2[C@H]1OCCN2C(=O)c1ccccc1F,Percent Effect,"30.3 µM, […]",24.56%
CCC1C(=O)NCCN1c1ccnc(C(C)(C)C)n1 (centres undefined),Percent Effect,"30.3 µM, […]",-23.65%
CC(C)c1nccc(CN2CCCC(O)(CN3CCCC3)C2)n1 (centres undefined),Percent Effect,"30.3 µM, […]",-4.495%
O=c1[nH]cccc1-c1nccc(C2(c3ccccc3Cl)CCNCC2)n1,Percent Effect,"30.3 µM, […]",3.768%
CC(C)c1nccc(C2(c3ccccc3Cl)CCNCC2)n1,Percent Effect,"30.3 µM, […]",86.79%
CC(C)c1nccc(CN2CCC(O)(CN3CCCCC3)C2)n1 (centres undefined),Percent Effect,"30.3 µM, […]",18.94%
Clc1ccccc1C1(c2ccnc(-c3ccncc3)n2)CCNCC1,Percent Effect,"30 µM, 30.03 µM",69.77%
CC(C)(C)c1nccc(C2(c3ccccc3Cl)CCNCC2)n1,Percent Effect,"30.3 µM, […]",98.02%
Clc1ccccc1C1(c2ccnc(-c3ncccn3)n2)CCNCC1,Percent Effect,"30 µM, 30.03 µM",15.9%
CC(C)CSCCN1CCN(S(C)(=O)=O)CC1,Percent Effect,"30.3 µM, […]",-11.46%
O=C(c1ccccc1)N1C[C@@H]2CC[C@H](C1)N(C(=O)CN1CCOCC1)C2,Percent Effect,"30.3 µM, […]",12.92%
CCNc1c(C#N)c(=O)n(C)c(=O)n1C,Percent Effect,"30.3 µM, […]",22.41%
OC1CCN(c2ccnc(NCCN3CCc4ccccc4C3)n2)C1 (centres undefined),Percent Effect,"30.3 µM, […]",47%
OC1CCN(c2ccnc(NCCc3ccccc3Cl)n2)CC1,Percent Effect,"30.3 µM, […]",-1.281%
OC1CCN(c2ccnc(NCCc3ccccc3Cl)n2)C1 (centres undefined),Percent Effect,"30.3 µM, […]",64.18%
Cc1cc(=O)c(C(=O)Nc2cccc(CCN3CCCC3)c2)c[nH]1,Percent Effect,"30.3 µM, […]",12.01%
Cc1ccc(F)c(C(=O)Nc2cccc(CCN3CCCC3)c2)c1,Percent Effect,"30.3 µM, […]",51.62%
Cn1cc(C(=O)Nc2cccc(CCN3CCCC3)c2)ccc1=O,Percent Effect,"30.3 µM, […]",25.83%
CN(C(=O)c1cccc2[nH]ncc12)C1CCN(c2ccccn2)CC1,Percent Effect,"30 µM, 30.03 µM",-37.63%
COc1c(C)cc(CNCc2ccnc(N3CCOCC3)c2)cc1C.Cl,Percent Effect,30 µM,54.99%
COc1cc(CNCc2ccnc(N3CCOCC3)c2)cc(Cl)c1OC,Percent Effect,"30 µM, 30.03 µM",26.59%
COc1cc(CNCc2ccnc(N3CCOCC3)c2)cc(OC)c1,Percent Effect,30 µM,28.31%
O=C(CCc1ccco1)Nc1ncn(CC(=O)N2CCCCCC2)n1,Percent Effect,"30.3 µM, […]",4.673%
Cn1ncc2c(NC3CCCN(C(=O)C4CC4)C3)nc(C(C)(C)C)nc21 (centres undefined),Percent Effect,"30.3 µM, […]",-38.63%
Cn1ncc2c(N[C@H]3CC[C@@H](N)CC3)nc(C(C)(C)C)nc21,Percent Effect,"30.3 µM, […]",100.6%
Cn1ncc2c(N[C@H]3CCCC[C@@H]3O)nc(C(C)(C)C)nc21,Percent Effect,"30.3 µM, […]",44.26%
CSCC[C@@H]1CN2CCC[C@H]2CN1Cc1cn(C)nc1C,Percent Effect,"30.3 µM, […]",-2.658%
O=C(COCc1nc(-c2ccncc2)no1)N1CCCCC1,Percent Effect,"30.3 µM, […]",-11.93%
O=C(COCc1nc(-c2ccncc2)no1)N1CCCC1,Percent Effect,"30 µM, 30.03 µM",18.4%
CC1CCCCN1C(=O)COCc1nc(-c2ccncc2)no1 (centres undefined),Percent Effect,"30.3 µM, […]",55.9%
O=C(Nc1cccc(F)c1)C1CCN(Cc2noc(C3CC3)n2)CC1,Percent Effect,"30.3 µM, […]",33.46%
CN(Cc1ccc(C(=O)O)cc1)C(=O)c1sccc1OC(F)F,Percent Effect,"30.3 µM, […]",18.71%
CCC1(CO)CCCN(C(=O)c2cc(COc3ccccc3F)[nH]n2)C1 (centres undefined),Percent Effect,"30.3 µM, […]",-9.881%
CCC1(CO)CCN(C(=O)c2cc(COc3ccccc3F)[nH]n2)CC1,Percent Effect,"30.3 µM, […]",-10.91%
CCC1(CO)CCCN(C(=O)c2cc(COc3cccc(F)c3)[nH]n2)C1 (centres undefined),Percent Effect,"30.3 µM, […]",65.29%
Cc1cccc(CN2CCn3c(COc4ncccn4)nnc3C2)n1,Percent Effect,"30.3 µM, […]",26.49%
COCCn1cc(CCC(=O)Nc2c(C)nn(C)c2C)c2ccccc21,Percent Effect,"30.3 µM, […]",-5.699%
CC(C)c1nc(CN(C)C2CCN(CCc3ccncc3)C2)no1 (centres undefined),Percent Effect,30 µM,35.17%
CC(C)C[C@@H](N)C(=O)N(C)Cc1csc(C(C)C)n1,Percent Effect,"30.3 µM, […]",18.19%
CC(C)c1nc(CN(C)C(=O)[C@H](N)Cc2ccc(Cl)cc2)cs1,Percent Effect,"30.3 µM, […]",64.25%
CC(C)c1nc(CN(C)C(=O)C(O)c2ccc(Cl)cc2)cs1 (centres undefined),Percent Effect,"30.3 µM, […]",-6.394%
CN1CCN(C(=O)CC2CCN(CCc3ccccn3)CC2)CC1,Percent Effect,"30 µM, 30.03 µM",28.67%
COC[C@@H]1CCCN1C(=O)c1cc(-c2cccc(OC)c2)n[nH]1,Percent Effect,"30.3 µM, […]",15.97%
O=C(CCCn1cnc2ccccc2c1=O)Nc1nc[nH]n1,Percent Effect,"30.3 µM, […]",-11.87%
CC(C)c1ccc(S(=O)(=O)N2CSCC2C(=O)NCC(F)(F)F)cc1 (centres undefined),Percent Effect,30 µM,31.97%
CC(C)CCCNC(=O)Nc1ccc(C(N)=O)c(Cl)c1,Percent Effect,30 µM,-4.358%
Cn1cc(C2COC3(CCN(C(=O)Cc4ccccc4)CC3)C2)cn1 (centres undefined),Percent Effect,"30.3 µM, […]",7.925%
CC1COC2(CCN(C(=O)Cc3ccncc3)CC2)C1.O=C(O)C(F)(F)F (centres undefined),Percent Effect,"30.3 µM, […]",9.251%
O=C(Cc1ccncc1)N1CCC2(CC1)CC(c1ccccc1)CO2.O=C(O)C(F)(F)F (centres undefined),Percent Effect,"30.3 µM, […]",68.9%
O=C(CC1CC1)N1CCC2(CC1)CN(c1ncccn1)CCO2,Percent Effect,"30 µM, 30.03 µM",2.315%
O=C(Cc1ccccc1)N1CCC2(CC1)CN(c1ncccn1)CCO2,Percent Effect,"30.3 µM, […]",60.82%
O=C(Cc1ccccn1)N1CCC2(CC1)CN(c1ncccn1)CCO2.O=C(O)C(F)(F)F.O=C(O)C(F)(F)F,Percent Effect,"30.3 µM, […]",12.21%
OCC1(NCc2cnc(-c3ccccn3)s2)CCOCC1,Percent Effect,"30.3 µM, […]",-4.185%
CNC(=O)NCC(=O)N(C)C(c1ccc(Cl)cc1)c1cccnc1 (centres undefined),Percent Effect,"30.3 µM, […]",-0.8032%
CN(Cc1cncnc1)[C@H]1CN(C(=O)c2ccc[nH]2)[C@@H]2CCCO[C@@H]21,Percent Effect,"30.3 µM, […]",13.74%
CCCc1n[nH]c(C2CN(C(=O)CCCn3ccnc3)CCO2)n1 (centres undefined),Percent Effect,"30.3 µM, […]",48.09%
CCCc1n[nH]c(C2CN(C(=O)CCCn3cccn3)CCO2)n1 (centres undefined),Percent Effect,"30 µM, 30.03 µM",8.129%
CCCc1n[nH]c(C2CN(C(=O)CCCn3ccnc3C)CCO2)n1 (centres undefined),Percent Effect,"30.3 µM, […]",52.76%
CCCC(=O)NCC(=O)Nc1cc(F)ccc1SCC(F)F,Percent Effect,"30.3 µM, […]",-46.76%
CN(C)C(=O)CN1C[C@@H]2CC[C@H](C1)N(C(=O)CCCn1cncn1)C2,Percent Effect,"30.3 µM, […]",3.091%
CC(C)(C)n1nnnc1CN(Cc1ccccc1)Cc1ccc(Cl)cc1,Percent Effect,"30.3 µM, […]",73.63%
CC(C)(C)n1nnnc1CN(CCc1ccccc1)Cc1ccccc1,Percent Effect,"30.3 µM, […]",46.18%
CC(C)(C)n1nnnc1CN(Cc1ccccc1)Cc1ccccc1Cl,Percent Effect,"30.3 µM, […]",-43.37%
